Screens (PubChem)
KB-V1 MDR tox = kills drug-selected multidrug resistant KB-V1 cells. KB-V1 MDR cells viability, CellTiter-Glo, 72 h. Potency, µM (top dose mostly 46.1 µM), actives largely listed as cytotoxic. 400,000 compounds, 3.4% hits; further: nearly all actives have a fitted effect of over 60% in size
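In this primary screen, KB-V1 cells overexpressing P-gp are incubated with library compounds (lowest to highest concentration) for 72 h at 37 degrees C before a luminescent ATP viability read.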
MCF10A rerep = DNA re-replication induction in MCF 10a cells. MCF 10A DNA re-replication, Hoechst nuclear intensity, 48 h. Potency, µM (titrated, usually from 46.1 µM), most hits filed as activators. 350,000 compounds, 2.9% hits; further: nearly all actives have a fitted effect of over 50% in size
ELG1 repair inh = ELG1-dependent DNA repair inhibition; AID 504467; Potency, µM (series often up to 46.1 µM), usual class: inhibitors; HEK293T ELG1-luciferase reporter, luminescence, 16 h; DNA damage induced by 5-fluorouridine; 330,000 compounds, 2.3% hits; further: nearly all actives have a fitted effect of over 55% in size
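Step one: seed 2,000 cells per well. Step two: pin-transfer compound or DMSO alongside 5-fluorouridine. Step three: incubate 16 hr, 37 °C, 5% CO2. Step four: add ONE-Glo, wait 30 min, read luminescence.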
SW480 rereplic = induces DNA re-replication in SW480 colon adenocarcinoma cells; SW480 DNA re-replication, Hoechst DNA content imaging, 48 h; Potency, µM (top dose mostly 46.1 µM), most hits filed as activators; 340,000 compounds, 1.8% hits; further: nearly all actives have a fitted effect of over 55% in size
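First, 250 cells per well were seeded. Next, compound or vehicle (23 nL) was pinned in, plates sat 48 hr at 37 C. Finally Hoechst was added for 40 min before fluorescence scanning.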
KB-3-1 cytotox = KB-3-1 parental cell cytotoxicity; KB-3-1 viability, CellTiter-Glo ATP luminescence, 72 h; Potency, µM (series often up to 46.1 µM), hits mostly cytotoxic; 400,000 compounds, 1.4% hits; AID 1347075; further: nearly all actives have a fitted effect of over 60% in size
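Luminescent ATP read-out (CellTiter-Glo) measures survival of drug-naive KB-3-1 cells after 72 h compound exposure at 37 °C. Titration series was screened from lowest to highest concentration, with DMSO vehicle plates as background controls.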
Each line names hits and unclear results; the compound was inactive in the other large screens. Only some compounds are listed: those with a hit (about 8.1% of all), similar ones and a draw of the others. The call rests on the fitted dose curve; in most records, active means well fitted curve in the direction sought with a large enough effect; inconclusive means small, poorly fitted or top-dose-only effect, or another doubt; inactive means no such curve, though single readings can be large; an effect the other way counts as inactive or inconclusive.

O=c1[nH]c(SCc2cccc(Cl)c2)nc2ccccc12	MCF10A rerep inconclusive
O=C(CCN=C1NS(=O)(=O)c2ccccc21)Nc1ccc(Cl)cc1F	none
CCOCCn1c(CN2CCN(c3cccc(Cl)c3)CC2)nc2c1c(=O)n(C)c(=O)n2C	ELG1 repair inh inconclusive
CCC(C)NC(=O)CSc1nnc(-c2ccc(C(C)(C)C)cc2)n1C (stereo not given)	MCF10A rerep inconclusive
COc1ccc(NC(=O)Cn2c(=O)n(-c3ccc(CC(=O)NCC4CCCO4)cc3)c(=O)c3ccccc32)c(OC)c1 (stereo not given)	none (no result: MCF10A rerep, ELG1 repair inh, SW480 rereplic)
Cc1ccc(C(=O)Nc2nc3ccc(S(=O)(=O)N4CCCC4)cc3s2)cc1	none (no result: MCF10A rerep, ELG1 repair inh, SW480 rereplic)
CN1CCN(C(=O)c2cc3c(c(-c4cccc(-c5cc6ccccc6o5)c4)n2)[C@H](CCO)N(S(=O)C(C)(C)C)C3)CC1 (stereo not given in full)	none (no result: MCF10A rerep, ELG1 repair inh, SW480 rereplic)
O=C(Nc1ccccc1)C1=C[C@H](C2CCCCC2)C[C@H](OCc2ccc(CO)cc2)O1	MCF10A rerep inconclusive
C=CCNc1ncnc2c1ncn2[C@H]1CN(Cc2ccc(F)cc2)C[C@@H](CO)O1	none (no result: MCF10A rerep, ELG1 repair inh, SW480 rereplic)
CC1CCN(C(=O)COC(=O)c2ccccc2C(=O)c2ccccc2)CC1	none
Cc1cc(C)n2nc(SCc3nnc(SCc4ccccc4)s3)nc2n1	KB-V1 MDR tox 13µM
COC(=O)CCC(=O)c1oc2ccc(Cl)cc2c1NC(=O)CCCN1C(=O)c2ccccc2C1=O	MCF10A rerep inconclusive, ELG1 repair inh 4.6µM
O=S(=O)(Nc1ccc2c(c1)OCO2)c1cccc(Br)c1	none
CC(C)CC1NC(=O)N(CC(=O)N2c3ccccc3NC(=O)C2(C)C)C1=O (stereo not given)	none
CN1C(=O)[C@H]2[C@@H](c3ccc(C(F)(F)F)cc3)N[C@]3(CCCN(Cc4ccc(Cl)cc4)C3=O)[C@H]2C1=O	none (no result: MCF10A rerep, ELG1 repair inh, SW480 rereplic)
O=C(C1CCN(S(=O)(=O)c2cccc3cccnc23)CC1)N1CCn2c1nc1ccccc12	ELG1 repair inh 23.1µM
COc1cccc(Nc2nc(CN3CCOCC3)nc3sc4c(c23)CCCC4)c1	ELG1 repair inh 10.3µM, KB-3-1 cytotox inconclusive
COc1ccc(NC(=S)N(C)CC2COc3ccccc3O2)cc1 (stereo not given)	KB-V1 MDR tox inconclusive, MCF10A rerep 0.65µM
Cc1ccc(N(CC(=O)Nc2cc(Cl)ccc2Oc2ccccc2)S(C)(=O)=O)c(C)c1	KB-V1 MDR tox inconclusive, MCF10A rerep inconclusive, KB-3-1 cytotox inconclusive
N#Cc1c(-c2ccc(F)cc2)c2c([nH]c1=O)-c1ccccc1OC2	MCF10A rerep 4.11µM, SW480 rereplic 6.51µM
O=C(Cc1ccc(Cl)cc1)Nc1ccc(SC(F)F)cc1	KB-V1 MDR tox 21µM, MCF10A rerep inconclusive, ELG1 repair inh inconclusive, KB-3-1 cytotox inconclusive
COC(=O)c1ccccc1NC(=O)c1ccccc1OC	none
COc1ccc(NC(=O)Nc2nnc(C(C)C)s2)cc1	KB-V1 MDR tox 16µM, ELG1 repair inh inconclusive, KB-3-1 cytotox inconclusive
CC1CCCCC1NC(=O)c1cc2c(=O)n3ccccc3nc2n1C (stereo not given)	ELG1 repair inh inconclusive, SW480 rereplic inconclusive
CCc1ccc(C(C)NC(=O)c2ccc3c(c2)OCO3)cc1 (stereo not given)	KB-V1 MDR tox inconclusive
Cc1ccc(C)c(N(C(=O)c2csnn2)C(C(=O)NC2CCCC2)c2ccncc2)c1 (stereo not given)	none
Cc1ccc(Cn2cnc3ccccc32)cc1C	KB-V1 MDR tox 21µM, KB-3-1 cytotox 8.2µM
O=C(O)c1cccc(N/N=C/c2sc(N3CCOCC3)nc2-c2ccccc2)c1	MCF10A rerep inconclusive, ELG1 repair inh inconclusive, SW480 rereplic inconclusive
CCC(CC)C1C(C#N)=C(N)Oc2n[nH]c(C)c21 (stereo not given)	MCF10A rerep inconclusive, SW480 rereplic 20.6µM
Cc1cc(C)cc(NC(=O)C2CCCN2S(=O)(=O)c2cccc3nsnc23)c1 (stereo not given)	KB-V1 MDR tox inconclusive (no result: MCF10A rerep, ELG1 repair inh, SW480 rereplic)
COc1ccc(C(=O)Nn2c(SCC(=O)c3ccc(Cl)cc3)nc3ccccc3c2=O)cc1	KB-V1 MDR tox 5.8µM, ELG1 repair inh inconclusive
COC(=O)[C@]12CCCCC=C1N(CCc1ccc(OC)c(OC)c1)C(=O)[C@H](CC(=O)NCCCCc1ccccc1)C2	KB-V1 MDR tox inconclusive (no result: MCF10A rerep, ELG1 repair inh, SW480 rereplic)
CCOC(=O)C1=C(COC(=O)CCCOc2ccccc2)NC(=O)NC1C (stereo not given)	none
c1ccc2nccnc2c1	KB-V1 MDR tox inconclusive, KB-3-1 cytotox 4.6µM (no result: MCF10A rerep, ELG1 repair inh, SW480 rereplic)
CCCC(C(=O)NC(C)(C)C)N(Cc1ccccc1Cl)C(=O)c1snc(C(N)=O)c1N (stereo not given)	KB-V1 MDR tox inconclusive, MCF10A rerep 13µM, ELG1 repair inh inconclusive, SW480 rereplic inconclusive
